# The whole screen tested about 220,000 compounds, of which about 830 (0.38%) were called active.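 The calls were made as follows: active = activation, scaled between plate controls, above about 75% (limit read from the data); inactive = activation under that limit.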 This excerpt belongs to a sample that is enriched for actives.
# Assay: rescue of L929 cells from zVAD death – primary screen (AID 1377);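 also: 0% = zVAD with DMSO and 100% = DMSO alone without zVAD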
# Conditions: L929 zVAD necroptosis rescue, ATP luminescence, 24 h; at 10 µM; with zVAD 60 µM; stronger effect = higher value
row,SMILES,viability rescue
1,CN1CCN(/N=C/c2c[nH]c3ccccc23)CC1,-0.46% (inactive)
2,CC1C2Cn3c(nc4ccccc43)C1N(C)O2 (stereo not given),0.4% (inactive)
3,CCCC[N+]1(C)C2CC(OC(=O)C(CO)c3ccccc3)CC1C1OC12 (stereo not given),-0.33% (inactive)
4,COC(=O)N1C(c2ccccc2)C1c1ccccc1 (stereo not given),83.8% (active)
5,COC(=O)C(c1ccccc1)N1CCCCCC1 (stereo not given),0.41% (inactive)
